# Several values for one entry are separate records, joined by “and”; a condition that tells them apart may be missing. Identical values can stand only once. The panel holds about 83,000 compounds, 20% with a hit somewhere; the sample as a whole holds those more often.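 A percent growth of 40 corresponds to 60% growth inhibition; 0 means no net growth; -100 means all cells died. Active threshold: below 10.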 A number with no mark means an inactive call. Activity calls are given as the source filed them.
# Test system: SK-OV-3 ovarian
# Test: NCI-60 one-dose screen, 48 h (100 = growth as untreated, 0 = no growth, -100 = all killed)
# Conditions: 10 µM unless noted
row,Structure (SMILES),growth
1,CN1CCN(CCCN2c3ccccc3Sc3ccc(Cl)cc32)CC1,99%
2,O=C(c1cccc(Br)c1)N1CCN(c2ccnc3cc(Cl)ccc23)CC1,98.3%
3,N#CSc1c[nH]c2ccc(/C=C/C(=O)/C=C(/C=C/c3ccc4[nH]cc(SC#N)c4c3)OB(F)F)cc12,98.4%
4,COc1cc(Nc2nc3ccccc3cc2C(=O)Nc2ccc(F)c(F)c2)cc(OC)c1OC,42.2%
5,CCOC(=O)CC1CSC(c2cccc(Cl)c2)=N1 (centres undefined),103%
6,CC/C=C\C/C=C\C[C@H](O)C/C=C1/C(=O)C=C[C@@H]1C/C=C\CCCC(=O)OC,24.2%
7,CCCCCCNC(=O)Oc1ccc(/C(=C(/CC)Cc2ccccc2)c2ccc(OCCCN(C)C)cc2)cc1,88.2%
8,NC(N)=NC(N)=NCCCc1ccco1,103%
9,O=C(N=Nc1c(O)[nH]c2ccccc12)Nc1ccccc1Cl,94.4%
10,O=C(N/N=C/c1ccc(O)cc1O)c1cccc(Nc2ccnc(C(F)(F)F)c2)c1,25.1%
11,O=C(Nc1ccc2ccccc2c1)c1cc2ccccc2cc1O,94.3%
12,Cc1ccc(-c2nc3nc(-c4ccccc4)nc(N4CCN(S(=O)(=O)c5ccccc5)CC4)c3o2)cc1,77.4%
13,Cn1cc(C2=C(c3cccc4ccccc34)C(=O)NC2=O)c2cc(Br)ccc21,90.3%
14,CC[C@@H]1NC(=O)[C@H]([C@H](O)[C@H](C)C/C=C/c2ccc(CN3C(=O)C(C)=C(C)C3=O)cc2)N(C)C(=O)[C@H](C(C)C)N(C)C(=O)[C@H](CC(C)C)N(C)C(=O)[C@H](CC(C)C)N(C)C(=O)[C@@H](C)NC(=O)[C@H](C)NC(=O)[C@H](CC(C)C)N(C)C(=O)[C@H](C(C)C)NC(=O)[C@H](CC(C)C)N(C)C(=O)CN(C)C1=O,83.4%
15,O=C1/C(=C/c2ccc(F)c(F)c2)CN(C(=O)C(Cl)Cl)C/C1=C\c1ccc(F)c(F)c1,-35% (active)
16,O=C1C(c2c[nH]c3ccccc23)=C(c2coc3cc(Br)ccc23)C(=O)N1O,98.8%
17,CC1=CC(C)(C)NC(=S)N1c1ccc(Cl)cc1,122% and 93.2%

row,Structure (SMILES),growth
1,O=C1/C(=C/c2ccccc2)CN(C(=O)C(Cl)Cl)C/C1=C\c1ccccc1,90.2%
2,CC(=O)N1N=C(c2ccc(Nc3nc(Nc4ccc(F)cc4)nc(Nc4ccc(Cl)cc4)n3)cc2)CC1c1ccc(N(C)C)cc1 (centres undefined),85.1%
3,CCCN1C(=O)/C(=c2\sc3n(c2=O)NC2C(N=3)N(CC)C(=O)N2CC)c2ccccc21 (centres undefined),63.6%
4,CONC1=Nc2cc(NC(N)=NCc3ccccc3)c(N(C)C3CCCCC3)cc2OC1,83.5%
5,Cc1c(CC(=O)OCCO)cc(-c2ccc(Cl)cc2)n1-c1ccccc1,110%
6,COc1cc(/C=C2\CCC/C(=C\c3cc(CN4CCCC4)c(O)c(OC)c3)C2=O)cc(CN2CCCC2)c1O,102%
7,Fc1ccccc1-c1cnn2cc(-c3ccccc3)cnc12,98%
8,CC(C)(C)c1cc(NC(=O)Nc2ccc(-c3cn4c(n3)sc3cc(OCCN5CCOCC5)ccc34)cc2)no1,45.4% and 27.9%
9,COc1ccc(/C=N/NC(=O)CN2CCN(c3cc4c(cc3F)c(=O)c(C(=O)O)cn4C3CC3)CC2)cc1O,108%
10,NNCCc1ccccc1,108% and 94.9%
11,CNC(=O)c1cc(Oc2ccc3nc(NC(=O)Nc4ccc(C(F)(F)F)cc4)sc3c2)ccn1,105%
12,CC1=C2[C@@H](CC1)[C@]1(C)O[C@@](C3CC3)(C[C@H]1OC(=O)CO)[C@H]2OC(=O)/C=C/c1ccccc1,99.3%
13,O=C(c1ccc(Nc2nccc(NCCCNc3ccnc4cc(Cl)ccc34)n2)cc1)N1CCCCC1,66.7%
14,CCN(CC)CC#CCOC(=O)[C@]1(C)CCC[C@]2(C)c3ccc(C(C)C)cc3CC[C@@H]12,89.2%
15,Nc1nc2ccccc2c2c(=O)c3ccc(Cl)cc3sc12,98.4%
16,Nc1nc2c(s1)CCc1cn(S(=O)(=O)c3ccccc3)cc1-2,106% and 109%
17,COc1cccc(NC(=O)c2sc3nc(C)c(C(O)c4ccccc4)cc3c2N)c1 (centres undefined),12.5%
